Key:
Assay in all cases: PBM binding z-score (relative to random genomic background probes); higher = stronger binding; sequences stand for … in GC…GCGATTGACAGCGTAGAATGAAGG
[1] = test system: RARb homodimer (NR concentration 270 nM)
In short: (§1)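 Custom Agilent 4×180K protein-binding microarrays carried double-stranded probes, each with a 34-nt variable region. These regions held direct-repeat seeds, single-nucleotide variants, half-site ablations and random human genomic background sequences. Ligand-free nuclear receptor dimers were incubated on the arrays for 1 h, antibodies against each partner (one per run) detected binding, and scanned fluorescence was regression-normalized. Binding z-scores take the random background probes as reference.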

[2] = test system: RARg:RXRa (NR concentration 270 nM, RXRa partner concentration 90 nM)
In short: as §1

[3] = test system: RARg homodimer (NR concentration 270 nM)
In short: as §1

[4] = test system: RXRa DBDmut IVT, anti-RXR (DBD mutation: RXRa K156A/R161A, NR concentration 90 nM)
In short: as §1

[5] = test system: RXRa homodimer (NR concentration 180 nM)
In short: as §1

[6] = test system: THRa:RXRa (NR concentration 90 nM, RXRa partner concentration 90 nM)
In short: as §1

[7] = test system: THRa homodimer (NR concentration 90 nM)
In short: as §1

[8] = test system: VDR homodimer (NR concentration 270 nM)
In short: as §1

CCGACTGGGGCAGAAAGGTTACAATACCATCCGG
PBM binding z-score [1]: 1.83
PBM binding z-score [2]: 1.59
PBM binding z-score [3]: 1.25
PBM binding z-score [4]: -0.65
PBM binding z-score [5]: 1.75
PBM binding z-score [6]: 0.907
PBM binding z-score [7]: -0.555
PBM binding z-score [8]: 0.0532

TCTTGTAGATCGACAGGAGGTTAAGAAAGATCGA
PBM binding z-score [1]: 0.302
PBM binding z-score [2]: 0.34
PBM binding z-score [3]: 0.0753
PBM binding z-score [4]: 0.223
PBM binding z-score [5]: 0.86
PBM binding z-score [6]: 0.713
PBM binding z-score [7]: -0.764
PBM binding z-score [8]: -0.181

TAGCCTAGGTCATTCAGGGGCCAGTATTGAAAGC
PBM binding z-score [1]: 3.3
PBM binding z-score [2]: 6.04
PBM binding z-score [3]: 4.51
PBM binding z-score [4]: 2.08
PBM binding z-score [5]: 2.72
PBM binding z-score [6]: 3.47
PBM binding z-score [7]: 0.833
PBM binding z-score [8]: 2.03

GTACCAAGGTGAATAGGTAGTTGATGAGTAGGCG
PBM binding z-score [1]: 0.555
PBM binding z-score [2]: 0.67
PBM binding z-score [3]: 0.626
PBM binding z-score [4]: -0.423
PBM binding z-score [5]: 0.629
PBM binding z-score [6]: 1.14
PBM binding z-score [7]: 0.657
PBM binding z-score [8]: 0.0253

TCATATAGGTAAAGGTGGAAGTCGAACGATATGA
PBM binding z-score [1]: 0.0636
PBM binding z-score [2]: 0.544
PBM binding z-score [3]: 0.404
PBM binding z-score [4]: 1.02
PBM binding z-score [5]: 0.958
PBM binding z-score [6]: -0.14
PBM binding z-score [7]: -0.387
PBM binding z-score [8]: 0.109

CCTACTGGGCCACAAAGGTCATTGATGCCGATAA
PBM binding z-score [1]: 4.64
PBM binding z-score [2]: 5.33
PBM binding z-score [3]: 4.68
PBM binding z-score [4]: 1.13
PBM binding z-score [5]: 6.32
PBM binding z-score [6]: 3.38
PBM binding z-score [7]: 0.818
PBM binding z-score [8]: 3.31

ATCCCTAGGTAACAAGTTCAGTGAAAGAGAGGAC
PBM binding z-score [1]: 1.94
PBM binding z-score [2]: 1.09
PBM binding z-score [3]: 1.15
PBM binding z-score [4]: 0.955
PBM binding z-score [5]: 0.712
PBM binding z-score [6]: 1.65
PBM binding z-score [7]: 1.17
PBM binding z-score [8]: 2.48

From the supplement of paper PMC6555819
